Source: PubChem BioAssay AID1004 (SRMLSC, 2008)
Unmarked numbers belong to inactive results. Activity calls are given as the source filed them.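 The calls were made as follows: active = viability at 10 µM of 29.74% or lower, 3 SD below the compound median; inactive = the rest.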

Assay: viability of HCT116 lacking mutant beta-catenin – cell-based, DP diverse set, validation, pilot screen (AID 1004)
Conditions: HCT116 (mutant beta-catenin deleted) viability, CellTiter-Glo, 60 h; at 10 µM; active compounds read low

Structure (SMILES)	viability
COc1ccc(CC(N)C(=O)N[C@H]2[C@@H](O)[C@H](n3cnc4c(N(C)C)ncnc43)O[C@@H]2CO)cc1 (stereo partly specified)	7.16% (active)
NC(=NCc1ccccc1)NC(=O)c1nc(Cl)c(N)nc1N	88.8%
C=CC1(C)CC(=O)C2(O)C(C)(O1)C(OC(C)=O)C(O)C1C(C)(C)CCC(O)C12C (stereo unspecified)	86%
CC1(C)[C@@H](O[C@H]2O[C@H](C(=O)O)[C@@H](O)[C@H](O)[C@H]2O[C@@H]2O[C@H](C(=O)O)[C@@H](O)[C@H](O)[C@H]2O)CC[C@]2(C)[C@H]3C(=O)C=C4[C@@H]5C[C@@](C)(C(=O)O)CC[C@]5(C)CC[C@@]4(C)[C@]3(C)CC[C@@H]12	101%
C[C@H](CCC(=O)O)[C@H]1CC[C@H]2[C@@H]3CC[C@@H]4C[C@H](O)CC[C@]4(C)[C@H]3CC[C@]12C	102%
CC(=O)N[C@H]1C(O[C@@H]2O[C@H](C[C@@H](O)[C@H]3O[C@@H](N4CCC(=O)NC4=O)[C@H](O)[C@@H]3O)[C@H](O)[C@H](O)[C@H]2NC(=O)/C=C/CCCCCCCCCCC(C)C)OC(CO)[C@@H](O)[C@@H]1O (stereo partly specified)	55.1%
COc1cccc2c1C(=O)c1c(O)c3c(c(O)c1C2=O)C[C@@](O)(C(=O)CO)C[C@@H]3OC1C[C@@H](N)[C@H](O)[C@H](C)O1 (stereo partly specified)	27.4% (active)
CCC(C)C(O)C(C)C(=O)C(C)/C=C(\C)CC(C)C1OC(=O)C1CC (stereo unspecified)	107%
CSc1ccc(/C=C2/C(C)=C(CC(=O)O)c3cc(F)ccc32)cc1	96%
O=C(O)c1cc([N+](=O)[O-])ccc1NCCCc1ccccc1	99.6%
CC1=C(/C=C/C(C)=C/C=C/C(C)=C/C(=O)O)C(C)(C)CCC1	96.5%
CCOC(=O)C(C)(C)Oc1ccc(Cl)cc1	98.7%
COc1ccc2cc3[n+](cc2c1OC)CCc1cc2c(cc1-3)OCO2	99.8%
CCOC(=O)c1c(N)sc(C)c1-c1ccccc1	108%
CCC[C@@H]1C[C@@H](C(=O)NC(C(C)Cl)[C@H]2O[C@H](SC)[C@H](O)[C@@H](O)[C@H]2O)N(C)C1 (stereo partly specified)	95.6%
CC1COC2=C1C(=O)C(=O)c1c2ccc2c1CCCC2(C)C (stereo unspecified)	32.2%

Structure (SMILES)	viability
CC(C)C[C@@H](NC(=O)[C@@H](O)[C@H](N)Cc1ccccc1)C(=O)O	92.8%
O=c1c(-c2ccc(O)cc2)coc2cc(O)ccc12	91%
CC(C)CC(=O)N[C@H](C(=O)N[C@H](C(=O)N[C@@H](CC(C)C)[C@@H](O)CC(=O)N[C@@H](C)C(=O)N[C@@H](CC(C)C)[C@@H](O)CC(=O)O)C(C)C)C(C)C	100%
CCC(C)CCCCC(=O)N[C@@H](CCN)C(=O)N[C@H](C(=O)N[C@@H](CCN)C(=O)N[C@H]1CCNC(=O)C([C@@H](C)O)NC(=O)[C@@H](CCN)NC(=O)[C@H](CCN)NC(=O)[C@H](CC(C)C)NC(=O)[C@@H](CC(C)C)NC(=O)[C@H](CCN)NC1=O)[C@@H](C)O (stereo partly specified)	94.3%
COc1cc2c(c(OC)c1OC)-c1ccc(OC)c(=O)cc1[C@@H](NC(C)=O)CC2	39.6%
CCCCCCCCCCCCCCCC(=O)OCC(O)C1OC(=O)C(O)=C1O (stereo unspecified)	100%
Clc1ccc2ncnc(NCc3ccc4c(c3)OCO4)c2c1	95.8%
COC(=O)C1=C(C)NC(C)=C(C(=O)OCCNCc2ccccc2)C1c1cccc([N+](=O)[O-])c1 (stereo unspecified)	79.3%
O=C(c1ccccc1)c1ccccc1	97.8%
O=C1OC2(c3ccc(O)cc3Oc3cc(O)ccc32)c2ccccc21	96.5%
O=C1CCC(N2C(=O)c3ccccc3C2=O)C(=O)N1 (stereo unspecified)	96.1%
COc1ccc(-c2cc(C(=O)O)no2)cc1	99.2%
COc1cc(Cc2cnc(N)nc2N)cc(OC)c1OC	94.7%
Cn1c(=O)c2[nH]cnc2n(C)c1=O	100%
O=c1c(O)c(-c2ccc(O)c(O)c2)oc2cc(O)cc(O)c12	93%
